PubChem BioAssay AID463173 (ICCB-Longwood Screening Facility, Harvard Medical School, 2010)
Screen size: about 52,000 compounds; about 4,300 (8.3%) were called active. This excerpt belongs to a sample that is enriched for actives. Unmarked numbers belong to inactive results. Cut-off read from the data, not from the text of the source: active = survival mostly below about 52% (no sharp cut-off); inactive = mostly above about 56%.

Each compound was assayed on DeltatarO mutant (assay: growth inhibition of S. aureus wild type versus tarO mutant, primary screen, teichoic acid synthesis inhibitors, RN4220, OD600 (AID 463173)). Conditions: OD600, 18 h, stronger effect = lower value, screened at 18.75 µg/mL (by protocol).

Compared with `CC(C)c1ccc(NC(=O)c2cnn3c(C(F)F)cc(-c4ccccc4)nc23)cc1`, `CNS(=O)(=O)c1ccc(NC(=O)c2cnn3c(C(F)F)cc(-c4ccccc4)nc23)cc1` is higher in survival: 65% for the first, 66% for the second.

Compared with `COC(=O)c1ccc(C(=O)OC)c(NC(=O)c2cnn3c(C(F)F)cc(-c4ccc(C)cc4)nc23)c1`, `COc1ccc(-c2cc(C(F)F)n3ncc(C(=O)Nc4cc(C)on4)c3n2)cc1` is higher in survival: 60% for the first, 85% for the second.

Going from `CC(C)NC(=O)c1cnn2c(C(F)F)cc(-c3ccccc3)nc12` to `O=C(Nc1cc(F)ccc1F)c1cnn2c(C(F)F)cc(-c3ccccc3)nc12`, the survival rises from 92% to 130%.

Going from `CCCCn1nc(CC(=O)O)c2ccccc2c1=O` to `CCC1Oc2ccccc2N(CC(=O)NCc2cc(OC)ccc2OC)C1=O` (configuration not stated), the survival rises from 83% to 85%.

First: COC(=O)c1ccccc1NC(=O)C1(c2cccs2)CCOCC1
Second: COc1cccc(NC(=O)Cn2cc(C(=O)C3CCCCC3)c3ccccc32)c1
The survival of the first is higher: 83% for the first, 79% for the second.

First: COc1ccc(NC(=O)CN(C)S(=O)(=O)c2cnc[nH]2)cc1Cl
Second: CCc1cccc(-n2c(=O)c3cccnc3n2CC(=O)Nc2ccc(OC)c(Cl)c2)c1
The survival of the first is lower: 98% for the first, 104% for the second.

Going from `COc1ccc(C(=O)NCCn2cc(SCC(=O)Nc3cccc(C)c3)c3ccccc32)cc1` to `COc1ccc(CNC(=O)c2ccc(NC(=O)N3CCSc4ccccc43)cc2)cc1`, the survival falls from 60% to 56%.

Going from `Cc1ccc(-n2c(=O)c3c(C)c(C(=O)N(C)C)sc3n(CC(=O)C(C)(C)C)c2=O)cc1C` to `COc1cccc(CNC(=O)CCc2c(C)nc3c4c(C)cc(C)nc4nn3c2C)c1`, the survival falls from 107% to 80%.

Going from `Cc1ccc(NC(=O)Cn2c(=O)n(CC(=O)NCCc3ccccc3)c(=O)c3ccccc32)cc1` to `COc1ccc(CCNC(=O)CCc2cn(Cc3ccc(C)cc3)c3ccccc23)c(OC)c1OC`, the survival falls from 89% to 52%.

Compared with `CCC(C(=O)NC1CCCC1)N(C(=O)c1snc(C(N)=O)c1N)c1ccccc1` (configuration not stated), `COc1cccc(NC(=O)N(Cc2nc3ccccc3c(=O)[nH]2)C2CCCCC2)c1` is higher in survival: 73% for the first, 83% for the second.

First: COc1cccc(NC(=O)N(Cc2c[nH]c3ccccc23)C2CCCCC2)c1
Second: COc1cccc(NC(=O)N(Cc2c[nH]c3ccccc23)C2CCCCCC2)c1
The survival of the first is higher: 65% for the first, 46% for the second.

Going from `CC(C)NC(=O)CSc1nc2ccccc2c(=O)n1Cc1ccc(C(=O)NC(C)C)cc1` to `COc1ccc(CNC(=O)CSc2ncc(S(=O)(=O)c3ccc(Br)cc3)c(=O)[nH]2)cc1`, the survival falls from 105% to 62%.

First: COc1ccc(-c2csc3nc(-c4ccccc4)oc(=O)c23)cc1OC
Second: COc1ccc(-c2csc3nc(-c4ccc(C)cc4)oc(=O)c23)cc1OC
The survival of the first is higher: 115% for the first, 63% for the second.

Compared with `C=CCc1cccc2cc(C(=O)Nc3cccc(Cl)c3)c(=O)oc12`, `C=CCc1cccc2cc(NC(C)=O)c(=O)oc12` is lower in survival: 79% for the first, 76% for the second.

`CCCCNc1nc(Oc2ccc(OCCC)nn2)nc(N(C)C)n1` and `COc1cccc(-c2noc(COc3cccc(C)c3C)n2)c1` are the same in survival: 84% for the first, 84% for the second.

Compared with `COc1cccc(-c2noc(COc3ccccc3Cl)n2)c1`, `COc1ccc(C(=O)NCc2nc(-c3cccc(C)c3)no2)cc1OC` is higher in survival: 81% for the first, 98% for the second.

Compared with `CCc1ccc(OCC(=O)NCc2nc(-c3cccc(C)c3)no2)c(Br)c1`, `COc1ccc(-c2noc(CNS(=O)(=O)c3ccc(Br)cc3)n2)cc1OC` is lower in survival: 94% for the first, 70% for the second.

Going from `COc1ccc(N2CCN(c3ccc(-c4nc(-c5cccc(C)c5)no4)cc3[N+](=O)[O-])CC2)cc1` to `COc1cc(OC)cc(-c2nc(-c3ccc4c(c3)[nH]c(=O)n4C)no2)c1`, the survival rises from 75% to 94%.

First: COc1ccc(-c2noc(COc3cc(C)c(Br)c(C)c3)n2)cc1OC
Second: COc1ccc(CC(=O)NCc2ccc3c(c2)CCN3C(=O)c2ccc(C)cc2)cc1OC
The survival of the first is lower: 60% for the first, 99% for the second.

Compared with `Cc1ccc2nc(-c3ccncc3)c(Nc3ccccc3C)n2c1`, `O=C(CSc1nc(-c2ccccc2)cc(=O)[nH]1)Nc1ccccc1` is lower in survival: 103% for the first, 77% for the second.

First: COc1ccccc1-c1nc2c(c(SCc3ccc(F)cc3Cl)n1)Cc1c(CO)cnc(C)c1O2
Second: O=C(c1ccc(F)cc1)c1cn(Cc2ccccc2F)c2cc3c(cc2c1=O)OCCO3
The survival of the first is lower: 69% for the first, 83% for the second.

Compared with `CCOC(=O)c1ccc(NC(=O)CC2C(=O)N(c3ccc(F)cc3)C(=O)N2Cc2cccnc2)cc1` (configuration not stated), `COc1ccc(NC(=O)c2c(NCc3cccc(F)c3)sc3c2CCCC3)c(OC)c1` is lower in survival: 95% for the first, 69% for the second.

Compared with `COc1ccc(-c2nc3cnccn3c2NCc2ccc3c(c2)OCO3)cc1CN1CCOCC1`, `CC1CCC(NC(=O)c2ccc(CS(=O)(=O)c3cccc(C(F)(F)F)c3)o2)CC1` (configuration not stated) is lower in survival: 88% for the first, 75% for the second.

In the case of `CCN(CC)c1ccc(NC(=O)c2cnn3c(C(F)F)cc(-c4ccccc4)nc23)cc1`, the survival is reported as 59% (active).
For `CCOc1ccccc1NC(=O)c1cnn2c(C(F)F)cc(-c3ccccc3)nc12`, the survival was 58% (active).
In the case of `COc1ccc(-c2cc(C(F)F)n3ncc(C(=O)Nc4cc(OC)ccc4OC)c3n2)cc1`, the survival is reported as 51% (active).
With `COc1cccc(NC(=O)N(Cc2cn(C)c3ccccc23)C2CCCCC2)c1` the survival was -12% (active).
For `COc1cccc(NC(=O)N(Cc2cn(C)c3ccccc23)C2CCCCCC2)c1`, the survival was -13% (active).
In the case of `COc1ccc(-c2csc3nc(-c4ccc(F)cc4)oc(=O)c23)cc1OC`, the survival is reported as 48% (active).
In the case of `C=CCc1cccc2cc(C(=O)Nc3ccc(F)cc3)c(=O)oc12`, the survival is reported as 44% (active).
For `COc1ccccc1OCc1nc(-c2cccc(C)c2)no1`, the survival was -3% (active).
For `COc1cc(OC)cc(-c2nc(-c3cccc(C)c3)no2)c1`, the survival was -3% (active).
With `COc1ccc(-c2noc(COc3ccc(Br)cc3C)n2)cc1OC` the survival was 33% (active).
For `CCc1ccc(OCc2nc(-c3ccc(OC)c(OC)c3)no2)c(Br)c1`, the survival was 33% (active).
